# Measurements as given in PubChem BioAssay (NCI).
# Where “and” joins values, the source holds several entries; their conditions need not be identical. Identical values can stand only once. This is part of a sample that, as a whole, favours compounds with a hit. Of some 83,000 tested, about 20% had one in any assay.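 Growth was measured after 48 h exposure to one concentration of compound in 96-well plates. Values under 10 count as active.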 Calls of active or inactive are those of the source.
# Key:
# Test in all cases: NCI-60 one-dose screen, 48 h (100 = growth as untreated, 0 = no growth, -100 = all killed)
# Conditions in all cases: 10 µM unless noted
# HCT-15 colon = system: HCT-15 colon
# HT29 colon = system: HT29 colon
# SNB-75 CNS = system: SNB-75 CNS
# SNB-19 CNS = system: SNB-19 CNS
# U251 CNS = system: U251 CNS
# PC-3 prostate = system: PC-3 prostate
# SK-MEL-5 melanoma = system: SK-MEL-5 melanoma
# UACC-62 melanoma = system: UACC-62 melanoma
# LOX IMVI melanoma = system: LOX IMVI melanoma
# SK-MEL-28 melanoma = system: SK-MEL-28 melanoma
SMILES,growth (HCT-15 colon),growth (HT29 colon),growth (SNB-75 CNS),growth (SNB-19 CNS),growth (U251 CNS),growth (PC-3 prostate),growth (SK-MEL-5 melanoma),growth (UACC-62 melanoma),growth (LOX IMVI melanoma),growth (SK-MEL-28 melanoma)
NC(=O)NO,106% (inactive) and 72.2% (inactive),104% (inactive) and 70.3% (inactive),91.7% (inactive) and 60.3% (inactive),105% (inactive) and 69.6% (inactive),96.6% (inactive) and 65.5% (inactive),106% (inactive) and 72.6% (inactive),106% (inactive) and 80.5% (inactive),103% (inactive) and 74.6% (inactive),101% (inactive) and 59% (inactive),107% (inactive) and 45.5% (inactive)
CNc1cc(-c2cccc(OC(F)(F)F)c2)nc2ccc(N3CCCC3)cc12,13.5% (inactive) and -8.32% (active) and 3.05% (active),5.99% (active) and 1.66% (active) and 1.06% (active),107% (inactive) and 76.5% (inactive),18.7% (inactive) and 12.2% (inactive) and 16.2% (inactive),-42.1% (active) and -81.2% (active) and -79.4% (active),-72% (active) and 8.8% (active) and 13.1% (inactive),-77.4% (active) and -88.7% (active) and -70.6% (active),-71.8% (active) and -74.8% (active) and -72.1% (active),-64.1% (active) and -93.8% (active) and -90.1% (active),-66.3% (active) and -82.3% (active) and -64.4% (active)
CNC(=O)c1cccc(-c2ccc3c(N4CCOC[C@@H]4C)nc(N4CCOC[C@@H]4C)nc3n2)c1,9.22% (active) and 7.13% (active),18.3% (inactive) and 1.73% (active),-32.8% (active) and -40.5% (active),10.2% (inactive) and 8.05% (active),9.22% (active) and 6.58% (active),6.6% (active) and 7.98% (active),-38.2% (active) and -49.8% (active),-24.9% (active) and -51.8% (active),3.01% (active) and -1.67% (active),-15.7% (active) and -26.3% (active)
CN1CCN(c2ccc3nc(-c4c(N)c5c(F)cccc5[nH]c4=O)[nH]c3c2)CC1,30.7% (inactive) and 18.7% (inactive),1.59% (active) and 10.3% (inactive),35.3% (inactive) and 28.4% (inactive),53.9% (inactive) and 61.5% (inactive),34.9% (inactive) and 33.5% (inactive),27.2% (inactive) and 38.4% (inactive),11.2% (inactive) and 36.3% (inactive),46.5% (inactive) and 41% (inactive),-66.4% (active) and 16.4% (inactive),-5.34% (active)
OCCN1CCN(CCO)CC1,102% (inactive) and 101% (inactive) and 107% (inactive),108% (inactive) and 101% (inactive) and 110% (inactive),111% (inactive) and 83.4% (inactive) and 96.1% (inactive),99.2% (inactive) and 113% (inactive),95.7% (inactive) and 98% (inactive) and 105% (inactive),91.7% (inactive) and 99.9% (inactive) and 96.2% (inactive),102% (inactive) and 92% (inactive) and 115% (inactive),99.5% (inactive) and 92.6% (inactive) and 109% (inactive),92.9% (inactive) and 93.2% (inactive) and 111% (inactive),33.7% (inactive) and 104% (inactive) and 106% (inactive)
O=c1c2ccccc2nc2n1Cc1nc3ccccc3c(=O)n1C2,90.9% (inactive) and 108% (inactive),111% (inactive) and 103% (inactive),86.6% (inactive) and 105% (inactive),102% (inactive) and 91.9% (inactive),105% (inactive) and 108% (inactive),98.6% (inactive) and 107% (inactive),95.3% (inactive) and 107% (inactive),95.6% (inactive) and 98.9% (inactive),96.1% (inactive) and 97.6% (inactive),97.8% (inactive) and 101% (inactive)
Cn1c(=O)c2[nH]c(CCCCCCCCc3nc4ccccc4[nH]3)nc2n(C)c1=O,80.1% (inactive) and 96.1% (inactive),99% (inactive) and 85.6% (inactive),93.5% (inactive) and 80.5% (inactive),66.9% (inactive) and 65.4% (inactive),72.5% (inactive) and 80.2% (inactive),48.3% (inactive) and 87.3% (inactive),3.01% (active) and 12.2% (inactive),59.1% (inactive),58.3% (inactive) and 55.9% (inactive),88.9% (inactive)
COC(=O)[C@H]1CCCN1C(=O)C1CCCN1C(=O)[C@@H](Cc1ccccc1)NC(=S)Nc1cc(C(F)(F)F)cc(C(F)(F)F)c1 (stereo not given in full),95.8% (inactive) and 75.5% (inactive),111% (inactive) and 72.6% (inactive),85.4% (inactive) and 73.3% (inactive),92.1% (inactive) and 86.7% (inactive),98.8% (inactive) and 77% (inactive),101% (inactive) and 53.3% (inactive),100% (inactive) and 88.2% (inactive),94.7% (inactive) and 90.3% (inactive),103% (inactive) and 88.1% (inactive),109% (inactive) and 99.4% (inactive)
C1CCCCNCCC1,113% (inactive),95.1% (inactive),99.5% (inactive),110% (inactive),103% (inactive),101% (inactive),109% (inactive),103% (inactive),111% (inactive),109% (inactive)
O=C(Nc1cccc(-n2ccc3c(NC(=O)c4ccccc4)nccc32)c1)c1ccc(Cl)c(C(F)(F)F)c1,-15.1% (active) and 34.3% (inactive),43% (inactive),16% (inactive) and 84.4% (inactive),13.8% (inactive) and 55.4% (inactive),43.4% (inactive),-30.6% (active) and 51.1% (inactive),-92.4% (active) and 57.4% (inactive),5.48% (active) and 54.1% (inactive),-80.3% (active) and 18.4% (inactive),-38.9% (active) and 79.8% (inactive)
CC(=O)Oc1cc(C(=O)O)cc(OC(C)=O)c1OC(C)=O,107% (inactive) and 101% (inactive),114% (inactive) and 96.5% (inactive),88.1% (inactive) and 90.2% (inactive),93.4% (inactive) and 108% (inactive),93.1% (inactive) and 105% (inactive),93.4% (inactive) and 95.5% (inactive),99.5% (inactive) and 101% (inactive),93.7% (inactive) and 103% (inactive),96.3% (inactive) and 96% (inactive),115% (inactive) and 99.3% (inactive)
COc1ccccc1/C=N\N=C(N/N=C/c1ccccc1OC)N/N=C/c1ccccc1OC,55.9% (inactive) and 32.1% (inactive),23.7% (inactive) and 12.9% (inactive),86.7% (inactive) and 71.1% (inactive),59% (inactive) and 23.7% (inactive),39.3% (inactive) and 15.3% (inactive),41.2% (inactive) and 19.7% (inactive),69.8% (inactive) and -91.3% (active),55.5% (inactive) and 19.7% (inactive),28.6% (inactive),78.8% (inactive) and 64.5% (inactive)
O=C(O)C1(C(=O)O)CCC1.[NH2-].[NH2-].[Pt+2],102% (inactive) and 103% (inactive),106% (inactive) and 89.3% (inactive),84.7% (inactive) and 88.6% (inactive),94.6% (inactive) and 99.2% (inactive),102% (inactive) and 94.1% (inactive),93.6% (inactive) and 78.5% (inactive),101% (inactive) and 94.1% (inactive),96.1% (inactive) and 95.3% (inactive),95.9% (inactive) and 87.9% (inactive),112% (inactive)
CCN(CC)CCOc1ccc2c(c1)C(=O)c1cc(OCCN(CC)CC)ccc1-2,78.2% (inactive) and 39% (inactive),8.16% (active) and 6.92% (active),74.9% (inactive) and 67.1% (inactive),83.9% (inactive) and 75.7% (inactive),53.6% (inactive) and 61.3% (inactive),70.6% (inactive) and 35.9% (inactive),95% (inactive) and 95.5% (inactive),105% (inactive) and 103% (inactive),52.3% (inactive) and 37.3% (inactive),123% (inactive) and 108% (inactive)
